Screens deposited in PubChem BioAssay by National Center for Advancing Translational Sciences (NCATS).
CtBP-E1A blk = blocks the CtBP interaction with E1A | activity change, % (concentration not given with the values) | 340,000 compounds, 0.49% hits | AlphaScreen GST-E1A/His-CtBP binding, 1536-well; hits give low values; in the data active = activity change below about -65%; inconclusive = mostly about -30% to -63%
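Steps: dispense buffer (Tris pH 8.0, NaCl 300 mM, TCEP 1 mM, BSA, Tween 20); add 5X protein mix (GST-E1A, His-CtBP, 125 nM each); pin 23 nL compound; 2 h at 37 °C, dark; add 5X beads (50 ug/mL); 1 h; read.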
Six1-Eya2 inh = inhibitors of human Six1/Eya2 interaction; Q15475+O00167; AlphaScreen GST-Six1/His-Eya2 binding, biochemical; hits give low values; activity change, % (test concentration not listed); 360,000 compounds, 0.56% hits; AID 651725; in the data active = activity change below about -65%; inconclusive = mostly about -30% to -63%
Target sequence (O00167 whole entry, looked up): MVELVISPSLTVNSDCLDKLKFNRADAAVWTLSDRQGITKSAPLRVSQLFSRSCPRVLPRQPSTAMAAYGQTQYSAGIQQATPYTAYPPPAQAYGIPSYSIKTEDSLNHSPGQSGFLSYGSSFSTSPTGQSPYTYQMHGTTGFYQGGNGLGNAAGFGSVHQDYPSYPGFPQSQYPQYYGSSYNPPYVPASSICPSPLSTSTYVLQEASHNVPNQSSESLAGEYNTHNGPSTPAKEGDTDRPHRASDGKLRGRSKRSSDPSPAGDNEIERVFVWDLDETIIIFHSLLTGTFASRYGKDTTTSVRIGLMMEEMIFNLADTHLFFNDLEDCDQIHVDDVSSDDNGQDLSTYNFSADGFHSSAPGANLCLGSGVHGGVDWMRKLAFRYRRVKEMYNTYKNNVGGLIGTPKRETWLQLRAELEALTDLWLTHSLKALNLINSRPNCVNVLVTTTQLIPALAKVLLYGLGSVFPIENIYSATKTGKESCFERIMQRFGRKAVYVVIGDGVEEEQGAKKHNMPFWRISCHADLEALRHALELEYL
Target sequence (Q15475 whole entry, looked up): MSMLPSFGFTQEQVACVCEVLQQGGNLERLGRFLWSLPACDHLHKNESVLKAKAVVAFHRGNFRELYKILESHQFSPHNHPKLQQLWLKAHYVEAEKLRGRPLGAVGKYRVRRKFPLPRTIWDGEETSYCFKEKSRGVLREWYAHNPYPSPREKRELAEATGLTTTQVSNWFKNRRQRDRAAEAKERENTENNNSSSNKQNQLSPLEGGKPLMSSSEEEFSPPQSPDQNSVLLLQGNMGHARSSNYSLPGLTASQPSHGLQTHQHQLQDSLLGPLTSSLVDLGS
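AlphaScreen with GST-Six1 and His-Eya2 (5X mix: 250 nM and 500 nM), glutathione donor and nickel acceptor beads; buffer 50 mM Tris pH 8.0, 300 mM NaCl, 1 mM TCEP; 1 h at 37 C in the dark.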
TDP1 cell noCPT = qHTS for Inhibitors of human tyrosyl-DNA phosphodiesterase 1 (TDP1): qHTS in cells in absence of CPT. Potency, µM (titrated, usually from 46.2 µM), inactives show top-dose activity change, negative = growth inhibition, actives largely listed as inhibitors. AID 686978, 2013. 420,000 compounds, 15% hits. DT40 Tdp1-/- hTDP1 cells, no CPT, ATP luminescence, 48 h; note: potency is the fitted concentration of half-maximal effect; nearly all actives have a fitted effect of over 55% in size
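Growth kinetics read by CellTiter-Glo luminescence after ≥48 hr at 37 °C. Cells: DT40 Tdp1-/- stably carrying human TDP1, 400 per well, compound exposure in the absence of CPT (DMSO vehicle).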
TDP1 block = inhibitors of human tyrosyl-DNA phosphodiesterase TDP1; AID 485290; Q9NUW8; Potency, µM (titrated, usually from 130 µM), for the others: at the top dose activity change, negative = inhibition, most hits filed as inhibitors; recombinant TDP1, AlphaScreen DNA substrate cleavage; 350,000 compounds, 0.28% hits; note: potency is the fitted concentration of half-maximal effect; nearly all actives have a fitted effect of over 40% in size
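Steps: enzyme plus compound, 15 min RT; add biotin/phosphotyrosine-FITC oligonucleotide (15 nM final), react 5 min; add donor/acceptor beads (10 ug/ml final), 10 min; read AlphaScreen. Tdp1 at 1 nM final.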
IL1B secr inh = blocks inflammasome-driven IL-1 beta release | THP-1 LPS/ATP IL-1B secretion, AlphaLISA, 16 h; hits give low values | activity change, % at 57.5 µM | 360,000 compounds, 4.7% hits | AID 743279; in the data active = activity change below about -50%; inconclusive = mostly about -30% to -49%
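THP-1 cells pretreated 1 hr with compounds (up to 57.5 uM final), then stimulated with LPS (250 ng/mL final) plus ATP (1.25 mM final); secreted IL-1B measured by AlphaLISA after 16 hr, decreased signal indicating inhibition.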
DT40 TDP1 CPT = growth inhibition of DT40 Tdp1-/-;hTDP1 cells with camptothecin (screen for TDP1 inhibitors). chicken DT40 Tdp1-/-;hTDP1 cells + 20 nM CPT, ATP luminescence, 48 h. 420,000 compounds, 12% hits. AID 686979. Potency, µM (doses to about 46.2 µM), without a hit: top-dose activity change, negative = growth inhibition, most hits filed as inhibitors; note: potency is the fitted concentration of half-maximal effect; nearly all actives have a fitted effect of over 55% in size
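Chicken DT40 Tdp1-/- cells stably complemented with human TDP1 were seeded at 400 cells/well in medium containing 20 nM camptothecin, exposed to pin-transferred compounds, and grown at 37 °C for at least 48 hr. Viability was read as ATP luminescence.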
* hit, by the source's call; ? = inconclusive; . = not tested or not shown. This is a sample that favours compounds with a hit; in the whole collection about 18% have one here. Unless noted, calls come from the whole dose curve; as a rule, active = well fitted curve in the direction sought with a large enough effect; inconclusive = small, poorly fitted or top-dose-only effect, or another doubt; inactive = no such curve, though single readings can be large; an effect the other way counts as inactive or inconclusive. % is set by controls: 0 for no effect and ±100 for the full control effect.

SMILES	CtBP-E1A blk	Six1-Eya2 inh	TDP1 cell noCPT	TDP1 block	IL1B secr inh	DT40 TDP1 CPT
Cc1ccc(S(=O)(=O)NCc2ccccc2)cc1C(=O)N1CCCCC1	2	7	2%	-2%	3	-6%
CCOC(=O)CNC(=O)O[C@@H]1C(=O)c2cc(OC)ccc2O[C@H]1c1cccc(OC)c1	.	.	.	7%	.	.
COc1ccc(Cn2c(=O)c3oc4ccccc4c3n(Cc3cccc(C)c3)c2=O)cc1	.	.	-11%	-3%	.	-13%
CNC(=S)NNc1nc(-c2ccccc2)c2cc(Cl)ccc2n1	-30	-20	-22%	.	-27	-10%
Cc1ccc(N(C)S(=O)(=O)c2cccc(C(=O)N(C)Cc3cnn(-c4ccccc4)c3)c2)cc1	-4	-8	?	8%	-81*	?
CN(C)[C@@H](CO)c1nnc([C@H](CCC(=O)O)NC(=O)C2CCNCC2)o1	4	-1	7%	5%	10	-4%
CN(C)CCCNc1nc2cc(-c3ccc(F)cc3)sc2c(=O)n1C	0	-9	18µM*	.	-15	18µM*
CCN(CC)S(=O)(=O)c1cc(C(=O)Nc2cc(S(=O)(=O)N3CCOCC3)ccc2N2CCN(C)CC2)ccc1C	.	-6	?	.	-3	?
Cc1nc2sccn2c(=O)c1S(=O)(=O)NCC1CCN(Cc2ccc(Cl)cc2)CC1	1	-1	?	.	12	?
CCCNC(=O)N1N=C(c2ccc(N)cc2)c2cc3c(cc2C1C)OCO3 (stereo unspecified)	.	.	.	16%	.	.
COc1ccccc1N1CCN(CCCn2c(=S)[nH]c3ccccc3c2=O)CC1	?	-21	9.2µM*	.	-21	13µM*
CCCCNC(=O)C1(C)CCN1C(=O)c1c(F)ccc(C)c1F (stereo unspecified)	0	-4	?	.	-4	?
Oc1ccc(-c2n[nH]c(C(F)(F)F)c2-c2ccccc2)c(O)c1	.	-8	1.6µM*	.	-78*	1.8µM*
COc1ccc(Cn2ccc3nc(C)c(C(=O)N4CCN(c5ccc(OC)cc5)CC4)cc3c2=O)cc1	.	.	23µM*	11%	.	23µM*
COc1ccc(CCNC(=O)Cn2cc(S(=O)(=O)Cc3ccc(F)cc3)c3ccccc32)cc1OC	.	.	21µM*	9%	.	?
N#Cc1nc(-c2ccc(OCc3ccccc3Cl)cc2)oc1N1CCCCCC1	.	.	11µM*	6%	.	?
Cc1ccc(S(=O)(=O)N2CCC(=O)N(CCOCc3ccccc3)CC2)cc1	.	-6	?	1%	-6	?
Cc1cc([N+](=O)[O-])nn1CC(=O)Nc1sc2c(c1C(N)=O)CCCC2	1	-13	2%	2%	22	7%
CC(=O)N(C)C1=C(N2CCOCC2)C(=O)c2ccccc2C1=O	-10	-9	0.16µM*	4%	-94*	0.18µM*
CCN(CC)CCCNC(=O)c1ccc(OCC(=O)Nc2ccccc2C(F)(F)F)c(OC)c1	7	2	?	6%	-62*	?
CC1CN(c2nn3c(=O)c4ccccc4nc3c3ccccc23)CC(C)O1 (stereo unspecified)	?	?	5.8µM*	0%	-63*	8.2µM*
O=C(Cn1c(=O)n(CCC(=O)N2CCc3ccccc3C2)c(=O)c2ccccc21)NCC1CCCO1 (stereo unspecified)	-3	-1	-17%	2%	-7	-5%
Cc1ccccc1CN1C(=O)c2ccccc2Sc2ccc(C(=O)O)cc21	2	1	-1%	2%	-3	-6%
CCOC(=O)CSC1=Nc2ccccc2C2=NC(CC(=O)NCc3ccccc3)C(=O)N12 (stereo unspecified)	2	0	11%	-2%	-19	-28%
OC(c1ccccc1)C(NCc1ccccc1)c1ccccc1 (stereo unspecified)	1	8	23µM*	.	-23	23µM*
